Test results from PubChem BioAssay AID1490 (National Center for Advancing Translational Sciences (NCATS), 2009).
Out of some 310,000 compounds screened, about 11,000 (3.5%) were called active. Roughly 4% stayed inconclusive and do not appear here. What follows is part of a selection rich in actives, with near analogues and random picks from the rest. Unmarked numbers belong to inactive results. Calls follow the shape of the dose curve; as a rule, active = well fitted inhibition curve with a large enough effect; inconclusive = small, poorly fitted or top-dose-only effect, or another doubt; inactive = no such curve, though single readings can be large or run the other way.

molecular target: 4'-phosphopantetheinyl transferase ffp (Bacillus subtilis) (UniProt Q9F4F7); experiment: qHTS Assay for Inhibitors of Bacillus subtilis Sfp phosphopantetheinyl transferase (PPTase); conditions: Biochemical Sfp PPTase activity;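 also: the enzyme is Sfp with the accession as filed and its product quenches rhodamine fluorescence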;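 as to largest response in the series, negative = inhibition: 0% = enzyme reaction without inhibitor and -100% = no enzyme wells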
Procedure, shortened: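 Step 1, compound plus 15 nM Sfp-PPTase, 15 min, room temperature. Step 2, add rhodamine-CoA (5 uM) and BHQ-2-YbbR (12.5 uM). Step 3, read 525/598 nm fluorescence at 0 and 30 min.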
Potency is read from the fitted curve at half-maximal effect.

With `CCOC(=O)N1CCN(C(=O)c2ccc3c(=O)n(CCc4ccc(OC)c(OC)c4)c(=O)[nH]c3c2)CC1` as the molecule, how does the largest response in the series, negative = inhibition read?
Its largest response in the series, negative = inhibition is 8.01%.

How did the largest response in the series, negative = inhibition turn out when `CN(CCNC(=O)c1cc2c(-c3ccccc3F)nn(C)c2s1)C1CCCCC1` was run?
Its largest response in the series, negative = inhibition is 5.98%.

How did the largest response in the series, negative = inhibition turn out when `Cc1ccc(CNC(=O)Cn2cnc(S(=O)(=O)N3CCCCC3)c2)o1` was run?
Its largest response in the series, negative = inhibition is 14.3%.

`Cc1ccc(-c2ccc(=O)n(Cc3ccc(F)cc3Cl)n2)cc1` was tested. Which largest response in the series, negative = inhibition did it give?
The largest response in the series, negative = inhibition was -21.9%.

`Cc1cccc(C)c1NC(=S)N1CCCCCC1` was tested. Which largest response in the series, negative = inhibition did it give?
Its largest response in the series, negative = inhibition is 11.7%.

With `Cc1ccc(CSCCNC(=O)CN(c2ccc(F)cc2)S(C)(=O)=O)cc1` as the molecule, how does the largest response in the series, negative = inhibition read?
The largest response in the series, negative = inhibition was 7.19%.

How did the largest response in the series, negative = inhibition turn out when `C=CCOc1ccc(/C=C2\SC(=S)N(CCC(=O)O)C2=O)cc1` was run?
The largest response in the series, negative = inhibition was 6.13%.

For `CCOC(=O)c1c(NC(=O)CSc2nccc(=O)[nH]2)sc(C)c1C`, which largest response in the series, negative = inhibition is on record?
The largest response in the series, negative = inhibition was 2.75%.

With `COc1cc(CN2CCC(C(N)=O)CC2)ccc1OCc1ccccc1` as the molecule, how does the largest response in the series, negative = inhibition read?
Its largest response in the series, negative = inhibition is -21.1%.

With `CC(C(=O)NC1CCCCC1)N1C(=O)c2cccc3cccc1c23` (stereo not given) as the molecule, how does the largest response in the series, negative = inhibition read?
Its largest response in the series, negative = inhibition is 4.03%.

Which largest response in the series, negative = inhibition does the source give for `NS(=O)(=O)c1cccc(NC(=O)CN2CCCc3ccccc32)c1` here?
The largest response in the series, negative = inhibition was 17%.

How did the largest response in the series, negative = inhibition turn out when `O=C(COc1ccc(Cl)cc1)Nc1ccc2oc(=O)ccc2c1` was run?
Its largest response in the series, negative = inhibition is -10.1%.

Which largest response in the series, negative = inhibition does the source give for `CC(C)(C)c1ccc(C(=O)N2CCC(C(=O)N3CCCCC3)CC2)cc1` here?
Its largest response in the series, negative = inhibition is 4.51%.

Which largest response in the series, negative = inhibition does the source give for `C/[N+]([O-])=C\c1ccc([N+](=O)[O-])o1` here?
Its largest response in the series, negative = inhibition is 10%.

With `Cc1cnc(CNc2ncncc2-c2ccccc2Cl)cn1` as the molecule, how does the Potency read?
Its Potency is 79.4 µM (active).

How did the largest response in the series, negative = inhibition turn out when `COc1cc(OC)cc(C(=O)Nc2nnc(SCC(=O)NCC3CCCO3)s2)c1` (stereo not given) was run?
Its largest response in the series, negative = inhibition is -4.79%.

For `Cc1ccc(Cn2c(C)nc3c(c2=O)c2nc4ccccc4nc2n3Cc2ccco2)cc1`, which largest response in the series, negative = inhibition is on record?
Its largest response in the series, negative = inhibition is 18.1%.

`CCCc1nnc(NC(=O)CN2C(=O)c3ccccc3S2(=O)=O)s1` was tested. Which Potency did it give?
Its Potency is 22.4 µM (active).

`S=c1[nH]nc(-c2ccco2)n1/N=C/c1ccc(Br)s1` was tested. Which largest response in the series, negative = inhibition did it give?
Its largest response in the series, negative = inhibition is -25.9%.

`O=C(CN(C(=O)c1csnn1)c1cccc(Cl)c1)NC1CCCC1` was tested. Which largest response in the series, negative = inhibition did it give?
Its largest response in the series, negative = inhibition is 5.89%.

With `COc1cc(NC(=O)c2ccccc2)c(OC)cc1NC(=O)Cc1ccccc1` as the molecule, how does the largest response in the series, negative = inhibition read?
The largest response in the series, negative = inhibition was -10.9%.

`Cc1cc(C)c(S(=O)(=O)N(C)CC(=O)NCC2CCCO2)c(C)c1` (stereo not given) was tested. Which largest response in the series, negative = inhibition did it give?
Its largest response in the series, negative = inhibition is 16.6%.

For `COc1cc(C2C3=C(CCCC3=O)OC3=C2C(=O)CCC3)ccc1OCC(=O)Nc1ccccc1`, which largest response in the series, negative = inhibition is on record?
The largest response in the series, negative = inhibition was -3.15%.

How did the largest response in the series, negative = inhibition turn out when `Cc1cc(C)n(-c2ccc(NC(=O)C3CCCCN3C(=O)c3cccs3)cc2)n1` (stereo not given) was run?
Its largest response in the series, negative = inhibition is 4.09%.

Which Potency does the source give for `Cc1ccc(N2C(=O)CC(Sc3ncn[nH]3)C2=O)cc1` (stereo not given) here?
The Potency was 56.2 µM (active).

With `CCN(CC)CCCCn1c(-c2ccccc2)nc2c(N3CCOCC3)nc(C)nc21` as the molecule, how does the largest response in the series, negative = inhibition read?
The largest response in the series, negative = inhibition was 39.5%.

`O=C(COc1ccccc1)Nc1ccc(C(=O)N2CCCC2)cc1` was tested. Which largest response in the series, negative = inhibition did it give?
Its largest response in the series, negative = inhibition is 22.7%.

With `COc1cc(NC(=O)NCC2CCN(Cc3ccc(C)cc3)CC2)cc(OC)c1OC` as the molecule, how does the largest response in the series, negative = inhibition read?
Its largest response in the series, negative = inhibition is 4.55%.

For `CCN1/C(=C/c2ccc3ccc(C)cc3[n+]2CC)Sc2ccccc21`, which largest response in the series, negative = inhibition is on record?
The largest response in the series, negative = inhibition was -8.02%.

With `Cc1cc(OCc2ccc(C(=O)Nc3ccc(C(=O)O)cc3)o2)ccc1Cl` as the molecule, how does the largest response in the series, negative = inhibition read?
Its largest response in the series, negative = inhibition is 0.726%.

With `O=C(Nc1ccc(S(=O)(=O)Nc2nccs2)cc1)c1cccc(S(=O)(=O)N2CCOCC2)c1` as the molecule, how does the largest response in the series, negative = inhibition read?
The largest response in the series, negative = inhibition was 10%.

With `Cc1ccc(-c2nn(-c3ccccc3)cc2/C=C2\SC(=S)N(CCCCCC(=O)O)C2=O)o1` as the molecule, how does the Potency read?
The Potency was 39.8 µM (active).

Which largest response in the series, negative = inhibition does the source give for `Cc1ccccc1NC(=O)C1CCCN(C(=O)NCc2ccccc2)C1` (stereo not given) here?
The largest response in the series, negative = inhibition was -0.998%.

With `CCn1c(=O)c(=O)[nH]c2c(=O)oc3ccc(S(=O)(=O)Nc4ccc(OC)cc4)cc3c21` as the molecule, how does the largest response in the series, negative = inhibition read?
The largest response in the series, negative = inhibition was 5.45%.

Which largest response in the series, negative = inhibition does the source give for `O=C(NCc1cc(F)cc(C(F)(F)F)c1)C1CCC(=O)N(C2CCCC2)C1` (stereo not given) here?
The largest response in the series, negative = inhibition was 6.77%.

`c1ccc(COc2nsnc2N2CCOCC2)cc1` was tested. Which Potency did it give?
Its Potency is 28.2 µM (active).

For `CS(=O)(=O)Nc1cccc(C2=NN(C(=O)c3cccc(F)c3)C(c3cccs3)C2)c1` (stereo not given), which largest response in the series, negative = inhibition is on record?
The largest response in the series, negative = inhibition was 4.93%.

`CC1(C)SC2c3ccccc3C(=O)N2[C@@H]1C(=O)NCc1ccco1` (stereo not given in full) was tested. Which largest response in the series, negative = inhibition did it give?
The largest response in the series, negative = inhibition was -10.3%.

Which Potency does the source give for `COc1ccc(CCNCc2c(-c3ccccc3)n(C)c3ccccc23)cc1` here?
The Potency was 79.4 µM (active).

`CN(C)c1nc(Nc2ccc(Cl)c(Cl)c2)nc(N(C)C)n1` was tested. Which largest response in the series, negative = inhibition did it give?
The largest response in the series, negative = inhibition was 3.3%.

For `Cc1cc(=O)n2nc(N3CCCC(C(=O)NCc4cccc(Cl)c4)C3)sc2n1` (stereo not given), which largest response in the series, negative = inhibition is on record?
Its largest response in the series, negative = inhibition is 8.1%.

For `Cc1nn2c(c1-c1ccccc1)N=C(c1ccco1)CC2c1ccccc1` (stereo not given), which Potency is on record?
The Potency was 15.8 µM (active).

Which Potency does the source give for `CCOc1ccc(N2C(=O)/C(=C/c3ccc(C)o3)N(C)C2=S)cc1` here?
Its Potency is 3.98 µM (active).

How did the largest response in the series, negative = inhibition turn out when `CCN1CCN(c2ccc(S(=O)(=O)N3CCCCC3)cc2NC(=O)Cc2c(Cl)cccc2Cl)CC1` was run?
The largest response in the series, negative = inhibition was -8.91%.

For `S=C(c1ccccc1)N1CCCC1`, which largest response in the series, negative = inhibition is on record?
The largest response in the series, negative = inhibition was 9.23%.

`CCC(c1nnnn1C1CCCC1)N(Cc1cccs1)Cc1cc2cccc(C)c2[nH]c1=O` (stereo not given) was tested. Which largest response in the series, negative = inhibition did it give?
The largest response in the series, negative = inhibition was 9.11%.

Which Potency does the source give for `O=C(CSc1nnc(-c2ccco2)n1CC1CCCO1)c1ccccc1` (stereo not given) here?
Its Potency is 50.1 µM (active).

With `Cc1nc2ccc(S(=O)(=O)N(C)CC(=O)NC(C)c3ccccc3)cc2s1` (stereo not given) as the molecule, how does the largest response in the series, negative = inhibition read?
Its largest response in the series, negative = inhibition is 10.4%.

`COc1ccc(/C(C)=N\NC(=O)c2ccc(-c3ccccc3)cc2)c(F)c1` was tested. Which largest response in the series, negative = inhibition did it give?
Its largest response in the series, negative = inhibition is 12.8%.

How did the Potency turn out when `CCOC(=O)C1(Cc2cccc(OC)c2)CCN(C(C)CC(C)(C)O)CC1` (stereo not given) was run?
Its Potency is 35.5 µM (active).
